Among all 420,000 compounds or so, about 50,000 (12%) were called active. Not shown: some 26% with an inconclusive outcome. Only a selection was taken, and actives are over-represented in it overall. A number with no mark means an inactive call. Calls come from the whole dose curve; as a rule, active = well fitted inhibition curve with a large enough effect; inconclusive = small, poorly fitted or top-dose-only effect; inactive = flat fitted curve, though single readings scatter.
Assay: qHTS for Inhibitors of human tyrosyl-DNA phosphodiesterase 1 (TDP1): qHTS in cells in presence of CPT; note: nearly all actives have a fitted effect of over 55% in size
Details: chicken DT40 Tdp1-/-;hTDP1 cells + 20 nM CPT, ATP luminescence, 48 h; series mostly up to 46.2 µM; activity change, negative = growth inhibition: at the top concentration
Outline: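 Chicken DT40 Tdp1-/- cells stably complemented with human TDP1 were seeded at 400 cells/well in medium containing 20 nM camptothecin, exposed to pin-transferred compounds, and grown at 37 °C for at least 48 hr. Viability was read as ATP luminescence.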
% is set by controls: 0 for no effect and ±100 for the full control effect; potency is the fitted concentration of half-maximal effect.

In order of falling “activity change, negative = growth inhibition” value:
1. COc1cc(C(=O)NN(CCC#N)C2=NS(=O)(=O)c3ccccc32)cc(OC)c1OC  19.6%
2. O=C(N/N=C/c1cccc(OC(=O)c2ccc([N+](=O)[O-])cc2)c1)c1cccnc1  10.5%
3. OC1CSc2nc3ccccc3n2C1 (stereo not drawn)  8.44%
4. CCCCN(C(=O)c1ccc(C)o1)c1c(N)n(CCCC)c(=O)[nH]c1=O  7.98%
5. COCCNc1ncnc2c1ncn2[C@H]1CN(CCN2CCOCC2)C[C@@H](CO)O1  6.48%
6. CC(=O)N1c2ccc(S(=O)(=O)N3CCC(C(=O)NC4CCCCC4C)CC3)cc2CC1C (stereo not drawn)  5.58%
7. Cc1cccc(NC(=O)c2cccnc2Cl)n1  5.42%
8. O=C(COC(=O)c1ccc(S(=O)(=O)N2CCCCCC2)cc1)Nc1ccccc1C(F)(F)F  4.84%
9. COc1ccc(OC)c(NC(=O)c2cccc(S(=O)(=O)N3CCN(C(C)=O)CC3)c2)c1  4.49%
10. CN(C)CCOc1cccc(Br)c1  3.6%
11. O=C(CCNC(=O)Cn1ccc2ccccc2c1=O)NCCC1=CCCCC1  2.96%
12. COC(=O)C1=C(C)NC(=O)CC1c1ccccc1OC (stereo not drawn)  2.8%
13. N#CC1(NC(=O)COC(=O)Cc2n[nH]c(=O)c3ccccc23)CCCCC1  -2.98%
14. CN(c1ccc(OCC(=O)O)cc1)S(=O)(=O)c1ccc2ccccc2c1  -4.79%
15. CC(=O)N1CCc2cc(Br)cc(S(=O)(=O)CCC(=O)Nc3c(C)n(C)n(-c4ccccc4)c3=O)c21  -6%
16. CCc1cccc(NC(=O)C2CCCN(S(=O)(=O)c3ccc4[nH]c(=O)ccc4c3)C2)c1 (stereo not drawn)  -6.93%
17. CCc1nnc(NC(=O)CSc2nc3ccccc3c(=O)n2CCCOC)s1  -8.33%
18. COc1ccc(OC)c(NC(=O)CSc2nc(-c3ccccc3)cc(=O)[nH]2)c1  -8.5%
19. COC(=O)c1cc(NC(=O)CCc2c(C)nc3c4c(C)cc(C)nc4nn3c2C)cc(C(=O)OC)c1  -8.98%
20. COc1ccc(NC(=O)C/C(C)=N/NC(=O)c2cnccn2)cc1Cl  -9.25%
21. C=CCn1c(SCc2ccc(C(=O)NCCO)cc2)nc2ccccc2c1=O  -9.74%
22. O=C(Nc1ccc(Cl)cn1)c1ccccc1-c1ccccc1  -9.84%
23. COc1ccc(CN2C(=O)C(CC(=O)NC3CCCCC3)CC(C(=O)N3CCOCC3)=C2C)cc1 (stereo not drawn)  -10.3%
24. Cn1nnnc1SCC(=O)Nc1sccc1C(N)=O  -10.4%
25. O=C(Nc1ccc(C(=O)OCc2cc(=O)n3nc(C4CC4)sc3n2)cc1)c1ccc(F)cc1  -12.1%
26. CCc1ccccc1NC(=O)NCCN1CCCCC1  -12.2%
27. CC1(C(=O)NS(=O)(=O)c2ccccc2)CCN1C(=O)C/C=C/c1ccccc1 (stereo not drawn)  -13.3%
28. COc1ccc(Cl)cc1NC(=O)CSc1nc2ccccc2c2nc(-c3ccccc3)nn12  -13.4%
29. CC1(C)S[C@@H]2[C@H](N=CN3CCCCCC3)C(=O)N2[C@H]1C(=O)O  -15.7%
30. COc1ccc(NC(=O)CCCc2nnc3n(CCC(C)C)c(=O)c4sccc4n23)c(OC)c1  -17.2%
31. CC(C)[C@@H]1NC(=O)c2cc([N+](=O)[O-])cc(I)c2NCCC[C@@H](C(=O)NC(CC(=O)O)C(N)=O)NC(=O)[C@H](CO)NC1=O (stereo partly drawn)  -22.2%
32. COc1ccc(OC)c(NC(=O)C2CCCN2S(=O)(=O)c2cccc3nsnc23)c1 (stereo not drawn)  -22.3%
33. COc1ccc(S(=O)(=O)N(C)C[C@H]2OCc3cnnn3CCCC(=O)N([C@H](C)CO)C[C@H]2C)cc1  -22.7%
34. COc1cc(/C=C/C(=O)OCC(=O)Nc2cccc(Oc3ccccc3)c2)ccc1O  -24.9%
35. CC(=O)N1c2ccc(S(=O)(=O)N3CCC(C(=O)NC4CCCC(C)C4C)CC3)cc2CC1C (stereo not drawn)  -25.8%
36. CC(=O)N1c2ccc(S(=O)(=O)N3CCC(C(=O)NCc4ccc(F)cc4)CC3)cc2CC1C (stereo not drawn)  -26.5%
37. CC(C)(C)c1ccc(/C=C/C(=O)Nc2ncccn2)cc1  -28.6%
38. CC1=C(C(=O)OCc2ccc(C)cc2)C(c2c(Cl)cccc2Cl)CC(=O)N1 (stereo not drawn)  -45.1%

With CC1=C(C(=O)OCc2ccc(C)cc2)C(c2ccccc2Cl)CC(=O)N1 (stereo not drawn) the Potency was 13 µM (active).
In the case of CC(=O)N1c2ccc(S(=O)(=O)N3CCCC(C(=O)Nc4cccc(F)c4)C3)cc2CC1C (stereo not drawn), the Potency is reported as 11.6 µM (active).
In the case of CC(=O)N1c2ccc(S(=O)(=O)N3CCCC(C(=O)Nc4cccc(Cl)c4)C3)cc2CC1C (stereo not drawn), the Potency is reported as 16.4 µM (active).
In the case of COc1ccc(OC)c(NC(=O)C2CCCN2S(=O)(=O)c2ccc3c(c2)CC(C)N3C(C)=O)c1 (stereo not drawn), the Potency is reported as 20.6 µM (active).
For CC1(C)CCSC(/C=C/c2ccccc2)=N1, the Potency was 4.61 µM (active).
With C/C=C/C=C/C(=O)O the Potency was “inactive”.
In the case of CC(=O)NCCn1c(SCC(=O)Nc2ccc(C)cc2)nc2ccccc2c1=O, the Potency is reported as “inactive”.
In the case of CCOCCCn1c(SCC(=O)Nc2cc(OC)ccc2OC)nc2ccccc2c1=O, the Potency is reported as 13 µM (active).
With CCOCCCn1c(SCC(=O)Nc2ccc(CC)cc2)nc2ccccc2c1=O the Potency was 14.6 µM (active).
With CSc1nccc(NC(=O)c2ccc(C(C)(C)C)cc2)n1 the Potency was 9.2 µM (active).

Reference: PubChem BioAssay AID686979 (National Center for Advancing Translational Sciences (NCATS), 2013)
